According to PubChem BioAssay (NCI):
The panel holds about 83,000 compounds, 20% with a hit somewhere; the sample as a whole holds those more often.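 Single-dose data. Exposure time 48 hours. Values below 10 considered active.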 Values without a mark were called inactive. Activity calls are given as the source filed them.

System: HL-60(TB) leukemia
Assay: NCI-60 one-dose screen, 48 h (100 = growth as untreated, 0 = no growth, -100 = all killed)
Settings: 10 µM unless noted

SMILES | growth
CC(C)(C)n1cc(-c2ccnc(NCCCNS(=O)(=O)c3cccc(F)c3)n2)c(-c2ccc(Cl)c(O)c2)n1 | 128%
C#C[C@]1(O)CC[C@H]2[C@@H]3CC=C4c5sc(-c6ccc(F)cn6)nc5CC[C@]4(C)[C@H]3CC[C@@]21C | 8.65% (active)
CC(=O)C1=C(C)NC(NNc2ccccc2)=NC1c1ccc([N+](=O)[O-])cc1 (stereo not drawn) | 88.3%
O=c1oc2ccc(-c3ccc(F)cc3F)cc2c(=O)n1-c1ccc(F)c(F)c1 | -18.9% (active)
O=C(Nc1cccc(Cl)c1)Nc1nc2ccc(-c3cccc4ccccc34)cc2s1 | 66.9%
NS(=O)(=O)c1ccc(Nc2nc(N/N=C/CCc3ccccc3)nc(Nc3ccccc3)n2)cc1 | 107%
O=C1CSC(c2cn(-c3ccccc3)nc2-c2ccc(Cl)cc2)N1c1ccccc1 (stereo not drawn) | 117%
Cc1ccc(NC(=O)CNc2cc(C(N)=O)cc(F)c2C)c(Cl)c1 | 133%
COc1ccc(-c2nc3ccc(-c4nnc(SCC(=O)Nc5ccc(C(=O)/C=C/c6ccc(Cl)cc6)cc5)o4)cc3[nH]2)cc1OC | 88.7%
OCC(Nc1ncnc2ccc(-c3cnc4cnccn34)cc12)c1ccccc1 (stereo not drawn) | 78.1%
CNCCN(C)c1ccc(Nc2cc(NC3CC3)n3ncc(C#N)c3n2)cc1NC(C)=O | -7.57% (active)
Oc1ccc(-c2nc3ccc(/C(=N\N=C\c4ccc(Cl)cc4)c4ccccc4)cc3[nH]2)cc1 | 27.5%
CC1(C)[C@@H](O)CC[C@]2(C)[C@H]3CC[C@@H]4[C@H]5[C@H](C(=O)/C=C\c6ccncc6)CC[C@]5(O)CC[C@@]4(C)[C@]3(C)CC[C@@H]12 | 26.4%
